This note sets out measurements from PubChem BioAssay (NCATS).

Records with an inconclusive call do not appear. Calls of active or inactive are those of the source. The call rests on the fitted dose curve; in most records, active means well fitted inhibition curve with a large enough effect; inconclusive means small, poorly fitted or top-dose-only effect; inactive means flat fitted curve, though single readings scatter.

What all share (assay): qHTS profiling for inhibitors of Plasmodium falciparum proliferation (AID 504749); further: nearly all actives have a fitted effect of over 60% in size
Conditions in all cases: P. falciparum in erythrocytes, SYBR Green DNA, 72 h; series mostly up to 28.7 µM

The subject of one assay is PAD. The procedure, abridged:
(§1)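 Infected RBCs, 0.3% parasitemia/2.5% Hct final; cpd 72 h, 37 C, 5% CO2; lysis buffer with saponin/triton/SYBR Green I, o/n RT dark; FI 485/535; norm. to artemisinin (0.29 uM) and DMSO.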

A further assay deals with PC15. The procedure, abridged:
as §1

The next assay relates to PC26. The procedure, abridged:
as §1

A further assay concerns PC49. The method in brief: as §1
The next assay has as its system SC27B. The procedure, abridged: as §1
Another assay deals with TAB109. The method in brief:
as §1

The subject of a further assay is TAB113. The procedure, abridged: as §1
The subject of a further assay is TAB165. The procedure, abridged: as §1
A further assay has as its system W2. The method in brief: as §1
Potency means the concentration at half of the fitted maximal effect.

In the case of `C=CC[C@@H]1/C=C(\C)C[C@H](C)C[C@H](OC)[C@H]2O[C@@](O)(C(=O)C(=O)N3CCCC[C@H]3C(=O)O[C@H](/C(C)=C/[C@@H]3CC[C@@H](O)[C@H](OC)C3)[C@H](C)[C@@H](O)CC1=O)[C@H](C)C[C@@H]2OC`, the Potency in the assay with PAD was 1410 nM (active); in the assay on PC15, 2240 nM (active); in the assay with PC26, 1690 nM (active); in the assay on PC49 it was 2000 nM (active); in the assay with SC27B it was 1780 nM (active); in the assay on TAB109 it was 2000 nM (active). In addition, the figures for the Potency in the assay with TAB113, in the assay with TAB165 and with W2 were 1780 nM (active), 1410 nM (active) and 338 nM (active), respectively.

For `COc1ccc2c(=O)c(C)c(-c3ccccc3)oc2c1CN(C)C`, the Potency result in the assay with PAD, in the assay on PC15, in the assay with PC26, in the assay with PC49, in the assay on SC27B and in the assay on TAB109 was “inactive” each time. Besides, the Potency result in the assay on TAB113 and in the assay with TAB165 was “inactive” in each case. For the same molecule, the Potency in the assay with W2 is 6750 nM (active).

On to `CCOc1ccc(S(=O)(=O)O)c2cccnc12`, for which the Potency result in the assay on PAD, in the assay on PC15, with PC26, in the assay on PC49, in the assay with SC27B and in the assay with TAB109 was “inactive” in each case. The Potency result in the assay on TAB113, with TAB165 and in the assay on W2 was “inactive” each time.

In the case of `O=C(O)C1=C(CSc2nnnn2CS(=O)(=O)O)CS[C@@H]2[C@H](NC(=O)[C@H](O)c3ccccc3)C(=O)N12`, the Potency result in the assay on PAD, in the assay with PC15, in the assay on PC26, in the assay on PC49, in the assay on SC27B and in the assay on TAB109 was “inactive” in each case. The Potency entry with TAB113, in the assay on TAB165 and with W2 was “inactive” in each case.

Regarding `O=P(O)(O)OC[C@H](O)CO`, the Potency result with PAD, in the assay with PC15, with PC26, with PC49, in the assay with SC27B and with TAB109 was “inactive” in each case. Besides, the Potency entry with TAB113, with TAB165 and in the assay on W2 was “inactive” each time.

For the molecule `C[C@@](Cc1ccc(O)c(O)c1)(NN)C(=O)O`, the Potency entry in the assay with PAD, in the assay on PC15, with PC26, with PC49, in the assay on SC27B and with TAB109 was “inactive” each time. Further, the Potency result in the assay on TAB113, in the assay on TAB165 and in the assay on W2 was “inactive” each time.

With `CCC(Cc1c(I)cc(I)c(O)c1I)C(=O)O` (stereo not given), the Potency entry in the assay with PAD, in the assay with PC15, in the assay on PC26, in the assay with PC49, in the assay on SC27B and in the assay with TAB109 was “inactive” in each case. For the same molecule, the Potency entry with TAB113, in the assay with TAB165 and with W2 was “inactive” in each case.

Consider `CCCCC(CC)COS(=O)(=O)O` (stereo not given), for which the Potency entry with PAD, in the assay on PC15, in the assay with PC26, in the assay with PC49, in the assay with SC27B and in the assay on TAB109 was “inactive” each time. Moreover, the Potency entry in the assay with TAB113, in the assay on TAB165 and with W2 was “inactive” in each case.

As for `C[C@H](O)CN(C)C`, the Potency entry in the assay on PAD, with PC15, in the assay on PC26, in the assay on PC49, with SC27B and in the assay on TAB109 was “inactive” throughout. In addition, the Potency result in the assay with TAB113, with TAB165 and with W2 was “inactive” each time.

Turning to `Cc1cc(=O)c(C(=O)N[C@@H](C(=O)N[C@@H]2C(=O)N3C(C(=O)O)=C(CSc4nnnn4C)CS[C@H]23)c2ccc(O)cc2)c[nH]1`, the Potency result with PAD, in the assay with PC15, with PC26, in the assay on PC49, in the assay on SC27B and with TAB109 was “inactive” each time. Besides, the Potency result with TAB113, with TAB165 and with W2 was “inactive” throughout.

As for `CC1(O)CCC(C(C)(C)O)CC1` (stereo not given), the Potency entry with PAD, in the assay with PC15, in the assay on PC26, in the assay with PC49, with SC27B and with TAB109 was “inactive” throughout. The Potency entry with TAB113, in the assay on TAB165 and in the assay with W2 was “inactive” in each case.

On to `[O-][N+](=Nc1ccccc1)c1ccccc1`, for which the Potency result in the assay with PAD, in the assay with PC15, in the assay on PC26, in the assay with PC49, with SC27B and in the assay on TAB109 was “inactive” each time. In addition, the Potency entry with TAB113, with TAB165 and in the assay on W2 was “inactive” each time.

Turning to `COc1ccc(/C=C/C(=O)OCCC(C)C)cc1`, the Potency entry in the assay with PAD, with PC15, with PC26, in the assay with PC49, in the assay on SC27B and in the assay with TAB109 was “inactive” in each case. Moreover, the Potency result in the assay with TAB113, in the assay on TAB165 and in the assay with W2 was “inactive” in each case.

As for `CO`, the Potency entry in the assay on PAD, in the assay on PC15, in the assay on PC26, with PC49, in the assay with SC27B and in the assay on TAB109 was “inactive” in each case. Moreover, the Potency result in the assay with TAB113, with TAB165 and in the assay on W2 was “inactive” each time.

Turning to `CCCCCCCCCCCC(=O)N(CCO)CCO`, the Potency entry in the assay with PAD, with PC15, with PC26, in the assay with PC49, in the assay on SC27B and with TAB109 was “inactive” throughout. Also, the Potency entry in the assay with TAB113, in the assay on TAB165 and in the assay with W2 was “inactive” each time.

Turning to `CCOC(=O)c1c[nH]c2cc(OCC(C)C)c(OCC(C)C)cc2c1=O`, the Potency is 158 nM (active) in the assay on PAD; 112 nM (active) in the assay with PC15; 120 nM (active) in the assay on PC26; 141 nM (active) in the assay with PC49; 100 nM (active) with SC27B; 89.1 nM (active) in the assay with TAB109. Also, the results for the Potency with TAB113, in the assay on TAB165 and in the assay with W2 were 112 nM (active), 70.8 nM (active) and 53.6 nM (active), respectively.

On to `Cc1c(Cl)cccc1Nc1ncccc1C(=O)O`, for which the Potency result in the assay on PAD, in the assay with PC15, in the assay on PC26, in the assay with PC49, in the assay on SC27B and in the assay with TAB109 was “inactive” throughout. Moreover, the Potency entry with TAB113, with TAB165 and in the assay on W2 was “inactive” in each case.

`CC(C)CCCC(C)NC(C)C` (stereo not given): the Potency entry in the assay with PAD, in the assay with PC15, with PC26, in the assay on PC49, in the assay on SC27B and with TAB109 was “inactive” in each case. The Potency result in the assay with TAB113, in the assay on TAB165 and in the assay on W2 was “inactive” each time.

As for `O=C(O)c1ccc(OCCn2ccnc2)cc1`, the Potency entry in the assay with PAD, in the assay with PC15, in the assay with PC26, in the assay on PC49, with SC27B and in the assay with TAB109 was “inactive” in each case. Further, the Potency result in the assay with TAB113, in the assay on TAB165 and in the assay with W2 was “inactive” each time.

In the case of `N=C(N)n1cccn1`, the Potency result with PAD, with PC15, in the assay on PC26, with PC49, in the assay on SC27B and with TAB109 was “inactive” each time. Also, the Potency result in the assay with TAB113, in the assay on TAB165 and in the assay with W2 was “inactive” each time.

For `CCCCCCCCCCCCOCCCN`, the Potency entry in the assay with PAD, in the assay with PC15, with PC26, with PC49, in the assay with SC27B and with TAB109 was “inactive” each time. Besides, the Potency result in the assay with TAB113, in the assay on TAB165 and with W2 was “inactive” in each case.

With `CC(=O)[O][Al][O]C(C)=O`, the Potency entry in the assay with PAD, with PC15, in the assay with PC26, in the assay on PC49, with SC27B and in the assay on TAB109 was “inactive” throughout. The Potency entry with TAB113, with TAB165 and in the assay with W2 was “inactive” in each case.

Take `C/C=C/C=C/C(=O)O`: the Potency result in the assay with PAD, in the assay on PC15, in the assay with PC26, in the assay on PC49, in the assay on SC27B and in the assay on TAB109 was “inactive” each time. The Potency result in the assay with TAB113, in the assay on TAB165 and with W2 was “inactive” each time.

Consider `NCCO/C=C/[C@H](N)C(=O)O`, for which the Potency result with PAD, in the assay with PC15, with PC26, in the assay on PC49, with SC27B and in the assay with TAB109 was “inactive” each time. The Potency entry in the assay on TAB113, in the assay with TAB165 and in the assay with W2 was “inactive” in each case.

On to `CC(C)(CO)[C@@H](O)C(=O)NCCC(=O)NCCSSCCNC(=O)CCNC(=O)[C@H](O)C(C)(C)CO`, for which the Potency result with PAD, in the assay on PC15, with PC26, with PC49, with SC27B and in the assay on TAB109 was “inactive” throughout. In addition, the Potency entry in the assay with TAB113, in the assay with TAB165 and in the assay on W2 was “inactive” each time.
